Reference: PubChem BioAssay (NCI)
This is part of a sample that, as a whole, favours compounds with a hit. Of some 83,000 tested, about 20% had one in any assay.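 Note: values are percent growth. 100 is the growth of untreated cells, values between 100 and 0 indicate rising inhibition; between -100 and 0 indicates cell death.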 A number with no mark means an inactive call. Calls of active or inactive are those of the source. Rule for the calls: active = growth percent below 10; inactive = the rest.

What was measured:
Test in all cases: NCI-60 one-dose screen, 48 h (100 = growth as untreated, 0 = no growth, -100 = all killed)
[1] = tested on: SR leukemia; settings: 10 µM
[2] = tested on: RPMI-8226 leukemia; settings: 10 µM
[3] = tested on: OVCAR-8 ovarian; settings: 10 µM
[4] = tested on: OVCAR-5 ovarian; settings: 10 µM
[5] = tested on: OVCAR-4 ovarian; settings: 10 µM
[6] = tested on: SK-OV-3 ovarian; settings: 10 µM
[7] = tested on: IGROV1 ovarian; settings: 10 µM
[8] = tested on: HS 578T breast; settings: 10 µM
[9] = tested on: NCI/ADR-RES ovarian; settings: 10 µM
[10] = tested on: T-47D breast; settings: 10 µM
[11] = tested on: BT-549 breast; settings: 10 µM
[12] = tested on: MDA-MB-435 melanoma; settings: 10 µM
[13] = tested on: SW-620 colon; settings: 10 µM
[14] = tested on: MCF7 breast; settings: 10 µM unless noted
[15] = tested on: HCT-116 colon; settings: 10 µM
[16] = tested on: HCC-2998 colon; settings: 10 µM
[17] = tested on: KM12 colon; settings: 10 µM
[18] = tested on: OVCAR-3 ovarian; settings: 10 µM

| SMILES | growth [1] | growth [2] | growth [3] | growth [4] | growth [5] | growth [6] | growth [7] | growth [8] | growth [9] | growth [10] | growth [11] | growth [12] | growth [13] | growth [14] | growth [15] | growth [16] | growth [17] | growth [18] |
| --- | --- | --- | --- | --- | --- | --- | --- | --- | --- | --- | --- | --- | --- | --- | --- | --- | --- | --- |
| CNS(=O)(=O)c1ccc(Cl)c(Cl)c1 | 78.1% | 136% | 99.2% | 98.5% | 99.8% | 105% | 114% | 98.9% | 110% | 99.2% | 112% | 98.7% | 104% | 98% | 107% | 118% | 108% |  |
| CCCCCCCO | 91.5% | 102% | 99.7% | 87.5% | 97.9% | 106% | 115% | 102% | 107% | 104% | 103% | 114% | 95% | 88.8% | 102% |  | 112% |  |
| CC(=O)Nc1c(C)cc(C)cc1C | 98.7% | 111% | 104% | 115% | 95.9% | 113% | 110% |  | 99.7% | 98.2% | 105% | 102% | 106% | 96.5% | 102% |  | 103% | 102% |
| COc1nc(N)nc2c1ncn2C1OC(CO)CC1O (stereo not drawn) | 115% | 92% | 101% | 100% | 120% | 98.5% | 112% |  | 107% |  | 94.3% | 105% | 108% | 100% | 98.8% | 105% | 103% | 118% |
| C#CC(C)(O)c1ccc(Cl)cc1 (stereo not drawn) | 96.6% | 101% | 105% | 107% | 102% | 90.3% | 111% | 106% | 92.4% | 86.1% | 105% | 110% | 109% | 97% | 96.8% | 97.8% | 105% |  |
| O=C(/C(=N/O)c1ccccc1)c1ccccc1 | 110% | 99.5% | 103% | 111% | 102% | 106% |  | 101% | 113% | 90.2% | 98% | 108% | 107% | 87.9% | 98% | 107% |  | 116% |
| O=c1cc2oc3cc(O)c(O)cc3c(-c3ccccc3O)c-2cc1O | 82.7% | 12.1% | 75.1% | 94.8% | 70.1% | 57.4% | 63.9% |  |  | 70.8% | 77.7% | 68.9% | 89.3% | 75.8% | 59.2% | 94.7% | 92.7% |  |
| CC(=O)OC(OC(C)=O)C1CCCO1 (stereo not drawn) | 135% | 114% | 103% | 100% | 97.9% | 105% | 110% | 105% | 94.5% | 101% | 95.8% | 108% | 107% | 92.1% | 91.3% |  | 101% |  |
| O=C(O)C(O)c1ccccc1 (stereo not drawn) | 94.7% | 113% | 105% | 103% | 98.6% | 109% | 107% | 110% | 105% | 95.1% | 97.1% | 108% | 107% | 99.1% | 96.7% | 103% | 99.3% |  |
| O=[N+]([O-])c1ccc(N=Nc2ccc(O)c3ccccc23)cc1 | 19.4% | 28.5% | 10.6% | 124% | 40.1% | 92% | 38.1% |  | 28.1% | 9.85% (active) |  | 52.7% | 34% | 19.5% |  |  | 33.1% | -0.85% (active) |
| Oc1ccccc1O | 75.5% | 60.1% | 86.3% | 106% | 77.4% | 120% | 79.1% | 112% | 90.2% | 95.2% | 96% | 110% | 94.7% | 82.5% | 87.6% |  | 86.5% |  |
| O=C(O)CCCCNC(=O)c1ccccc1 | 95.7% | 103% | 108% | 116% | 108% | 97.9% | 108% | 108% | 94.8% | 88.2% | 103% | 113% | 107% | 101% | 101% | 94.3% | 99% |  |
| COc1cc(-c2ccc(NC(=O)NC3CC3)c(OC)c2)ccc1NC(=O)NC1CC1 | 1.38% (active) | 36.2% | 57.9% | 101% | 80.4% | 75.5% | 83.8% | 81.5% | 90.3% | 82.8% | 89.5% | 99.4% | 66.8% | 72.4% | 36.9% | 68.2% | 71.8% |  |
| CCCCN(CCCC)CCCO | 113% | 158% | 99.8% | 99.4% | 108% | 110% | 125% |  | 105% | 107% |  | 117% | 120% | 96.7% | 110% | 94.1% | 104% | 101% |
| NNc1ccccc1C(=O)O | 112% | 112% | 110% | 88.9% | 111% | 115% | 118% |  | 107% | 107% | 103% | 116% | 101% | 104% | 112% |  | 108% | 119% |
| Cc1ccccc1N=C(c1ccccc1)C1C(=O)c2ccccc2C1=O | 27% | 59.9% | 97.4% | 103% | 101% | 61.8% | 55.3% | 83% | 80.2% | 40.4% | 42.6% | 27% | 84.3% | 55.2% | 46.4% | 104% |  |  |
| CN(C)c1ccc(C(c2ccc(O)cc2)c2ccc(N(C)C)cc2)cc1 | 67.5% | 80.1% | 94.1% | 98.6% | 94.9% | 104% |  | 91.8% | 93.9% | 59.8% | 103% | 41.8% | 96.5% | 78.6% | 93.9% | 117% |  | 92.5% |
| NC(N)=Nc1cc2ccccc2c2ccccc12 | 44.3% | 33.5% | 45.9% | 95.8% | 74.4% | 80.2% | 65.2% |  |  | 88.1% | 81.2% | 84.8% | 76.6% | 81% | 65.9% | 95.4% | 81% | 73.1% |
| COc1ccc(Oc2c(I)cc(CC(NC(C)=O)C(=O)O)cc2I)cc1 (stereo not drawn) | 83.1% | 74.3% | 83.2% | 91.7% | 89.4% | 105% | 106% | 95.7% | 62.4% | 74% | 65.1% | 85.1% | 104% | 89.2% |  | 88% | 113% |  |
| CC1CC(O)C2C3(C)CCCC2(COC3=O)C12CCC1(CCOC1=O)O2 (stereo not drawn) | 114% | 117% | 127% | 104% | 103% | 105% | 113% | 99% | 111% | 102% | 96.1% | 101% | 102% | 103% | 97.4% | 122% | 107% |  |
